Screens: PubChem, National Center for Advancing Translational Sciences (NCATS)
Compounds with a hit are over-represented: about 19% of the library has one in this group of screens.
DT40 TDP1 CPT: qHTS for Inhibitors of human tyrosyl-DNA phosphodiesterase 1 (TDP1): qHTS in cells in presence of CPT. chicken DT40 Tdp1-/-;hTDP1 cells + 20 nM CPT, ATP luminescence, 48 h. 420,000 compounds, 12% hits. AID 686979, 2013. Potency, µM (series often up to 46.2 µM), without a hit: at the highest dose activity change, negative = growth inhibition, hits mostly inhibitors; note: nearly all actives have a fitted effect of over 55% in size
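Chicken DT40 Tdp1-/- cells stably complemented with human TDP1 were seeded at 400 cells/well in medium containing 20 nM camptothecin, exposed to pin-transferred compounds, and grown at 37 °C for at least 48 hr. Viability was read as ATP luminescence.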
KB-3-1 tox: qHTS assay for MDR1-selective chemotherapeutics: Primary screen using the parental adenocarcinoma cell KB-3-1 | KB-3-1 viability, CellTiter-Glo ATP luminescence, 72 h | 400,000 compounds, 1.4% hits | Potency, µM (doses to about 46.1 µM), hits mostly cytotoxic | AID 1347075, 2019; note: nearly all actives have a fitted effect of over 60% in size
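Using CellTiter-Glo luminescence, growth of non-resistant KB-3-1 adenocarcinoma cells is assessed 72 h after pin-tool compound addition at 37 °C. Normalized responses across the concentration series yield fitted curves.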
HT1080NT lethal: qHTS for induction of synthetic lethality in tumor cells producing 2HG: qHTS for the HT-1080-NT fibrosarcoma cell line. HT-1080-NT fibrosarcoma viability, CellTiter-Glo ATP luminescence, 48 h. Potency, µM (titrated, usually from 46.1 µM), without a hit: at the highest dose activity, negative = less viability, actives largely listed as cytotoxic. 360,000 compounds, 1.6% hits;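 note: NT is the 2HG producing partner of a matched IDH1 knockdown line; 0% = DMSO-treated cells and -100% = media-only wells without cells; nearly all actives have a fitted effect of over 55% in size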
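A 48-hour cytotoxicity screen used HT-1080-NT cells plated 2 hours before compound delivery. ATP-based CellTiter-Glo luminescence measured viability, normalized to DMSO and no-cell controls.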
KB-V1 cytotox: qHTS assay for MDR1-selective chemotherapeutics: Primary screen using the drug-selected MDR subline cells KB-V1; KB-V1 MDR cells viability, CellTiter-Glo, 72 h; Potency, µM (highest dose often 46.1 µM), usual class: cytotoxic; 400,000 compounds, 3.4% hits; AID 1347076, 2019; note: nearly all actives have a fitted effect of over 60% in size
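Readout: CellTiter-Glo luminescence, 10 min after addition. Cells: KB-V1 MDR subline, 72 h at 37 degrees C with compound. Analysis: corrected, normalized data fitted to concentration-effect curves.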
DT40 TDP1 no CPT: qHTS for Inhibitors of human tyrosyl-DNA phosphodiesterase 1 (TDP1): qHTS in cells in absence of CPT; DT40 Tdp1-/- hTDP1 cells, no CPT, ATP luminescence, 48 h; Potency, µM (highest dose often 46.2 µM), for the others: at the highest dose activity change, negative = growth inhibition, usual class: inhibitors; 420,000 compounds, 15% hits; note: nearly all actives have a fitted effect of over 55% in size
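Growth of hTDP1-complemented DT40 Tdp1-knockout cells is measured by ATP luminescence after at least 48 hr compound exposure at 37 °C, with DMSO substituting for the 20 nM CPT used in the parallel screen.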
HT1080 IDH1KD tx: qHTS for induction of synthetic lethality in tumor cells producing 2HG: qHTS for the HT-1080-IDH1KD cell line; HT-1080 IDH1 knockdown viability, ATP luminescence, 48 h; Potency, µM (titrated, usually from 46.1 µM), without a hit: at the top dose activity, negative = toxicity, usual class: cytotoxic; 360,000 compounds, 2% hits; AID 686971, 2013;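 note: 0% = DMSO wells and -100% = cell-free medium wells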
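CellTiter-Glo luminescence after 48 h compound exposure at 37 degrees C of IDH1-knockdown HT-1080 cells in 5% FBS RPMI. %Activity scaled between DMSO wells and cell-free media wells, with curves fitted and assigned curve classes.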
An asterisk follows results filed as active; i = inactive; u = inconclusive; x = not tested or not shown. Calls come from the whole dose curve; as a rule, active = well fitted curve in the direction sought with a large enough effect; inconclusive = small, poorly fitted or top-dose-only effect, or another doubt; inactive = no such curve, though single readings can be large; an effect the other way counts as inactive or inconclusive. Unless noted, % is set by controls: 0 for no effect and ±100 for the full control effect; potency is the fitted concentration of half-maximal effect.

SMILES	DT40 TDP1 CPT	KB-3-1 tox	HT1080NT lethal	KB-V1 cytotox	DT40 TDP1 no CPT	HT1080 IDH1KD tx
Cc1cc(C)c(S(=O)(=O)N2CCC(N3CCN(Cc4ccccc4)C(=O)C3=O)CC2)c(C)c1	-18%	i	x	u	-17%	x
O=S(=O)(CCN(CCS(=O)(=O)C(F)(F)F)CC1CCCO1)C(F)(F)F (centres undefined)	2.3µM*	i	8%	i	2.3µM*	-1%
CCOC(=O)C1CCN(c2ncnc3c2c(-c2ccccc2)cn3-c2ccccc2)CC1	u	i	-10%	i	23µM*	-22%
COc1ccc(-c2csc(NC(=O)C3CC(=O)N(Cc4ccccc4)C3)n2)cc1OC (centres undefined)	u	i	-4%	u	u	-17%
COc1ccc(CCN2CC(C(=O)NCc3cn(C)nc3C)CCC2=O)cc1 (centres undefined)	3%	i	2%	i	7%	11%
COc1ccccc1N1CCN(C(=O)C2CCCN(S(=O)(=O)c3ccc(C)cc3)C2)CC1 (centres undefined)	16µM*	i	-23%	u	10µM*	-9%
CCOC(=O)/C=C1\CN(Cc2ccc(OC)cc2)S(=O)(=O)c2ccc(C(F)(F)F)cc21	13µM*	i	x	u	11µM*	x
NC(=O)CC(NC(=O)Cc1cccc2ccccc12)c1ccc(NCCc2ccc(F)cc2)c([N+](=O)[O-])c1 (centres undefined)	u	i	10%	i	u	2%
Cc1ccc(NC(=O)CCS(=O)(=O)c2ccccc2)cc1S(=O)(=O)N1CCOCC1	8%	i	-1%	i	-6%	1%
CC(C)COc1ccc(CC(=O)NO)cc1	8.9µM*	i	x	i	u	x
Cn1c(=O)c2c(ncn2CC(=O)N2CCN(C(=O)c3ccco3)CC2)n(C)c1=O	2%	i	18%	i	6%	10%
CCOC(=O)N1CCC(NC(=O)c2ccc3c(c2)N(Cc2ccc(Cl)cc2)C(=O)c2ccccc2S3(=O)=O)CC1	u	i	x	i	23µM*	x
O=C(N/N=C/c1cc([N+](=O)[O-])ccc1O)c1ccncc1	u	i	u	u	u	-8%
CCOc1ccc(NC(=O)c2sc3nc4c(cc3c2N)CCCCCC4)cc1	8.2µM*	x	x	x	u	x
O=C(Nc1ccc(Cl)cc1)Nc1cccc(C(=O)O)c1	4%	i	5%	i	-7%	-2%
Cn1c(=O)n(C)c2cc(S(=O)(=O)Nc3ccccc3O)ccc21	u	i	19%	u	u	19%
CN(Cc1ccccc1)c1ccc(-c2nc(-c3ccco3)no2)cc1[N+](=O)[O-]	u	i	x	i	u	x
COc1cc(C(=O)NC(C)C2CC3CCC2C3)cc(OC)c1OC (centres undefined)	u	u	6%	i	u	-3%
CN(CCO)c1ccc(-c2n[nH]c(=O)c3ccccc23)cc1[N+](=O)[O-]	u	i	-5%	i	u	-14%
O=C(NCCc1ccccc1)C(=O)NCC(c1cccnc1)N1CCN(c2ccc(F)cc2)CC1 (centres undefined)	15µM*	i	x	i	10µM*	x
